Out of some 310,000 compounds screened, about 14,000 (4.5%) showed an effect of 50% or more. The effect is printed as a negative number. The sample holds strong results, similar compounds and a random draw of the others, so the mix is not that of the screen.
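Further: peak tail current of the secondary pulse compared with the same well before compound.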

human ether-à-go-go-related gene (hERG) potassium channel, sequence (Q12809 whole entry, looked up): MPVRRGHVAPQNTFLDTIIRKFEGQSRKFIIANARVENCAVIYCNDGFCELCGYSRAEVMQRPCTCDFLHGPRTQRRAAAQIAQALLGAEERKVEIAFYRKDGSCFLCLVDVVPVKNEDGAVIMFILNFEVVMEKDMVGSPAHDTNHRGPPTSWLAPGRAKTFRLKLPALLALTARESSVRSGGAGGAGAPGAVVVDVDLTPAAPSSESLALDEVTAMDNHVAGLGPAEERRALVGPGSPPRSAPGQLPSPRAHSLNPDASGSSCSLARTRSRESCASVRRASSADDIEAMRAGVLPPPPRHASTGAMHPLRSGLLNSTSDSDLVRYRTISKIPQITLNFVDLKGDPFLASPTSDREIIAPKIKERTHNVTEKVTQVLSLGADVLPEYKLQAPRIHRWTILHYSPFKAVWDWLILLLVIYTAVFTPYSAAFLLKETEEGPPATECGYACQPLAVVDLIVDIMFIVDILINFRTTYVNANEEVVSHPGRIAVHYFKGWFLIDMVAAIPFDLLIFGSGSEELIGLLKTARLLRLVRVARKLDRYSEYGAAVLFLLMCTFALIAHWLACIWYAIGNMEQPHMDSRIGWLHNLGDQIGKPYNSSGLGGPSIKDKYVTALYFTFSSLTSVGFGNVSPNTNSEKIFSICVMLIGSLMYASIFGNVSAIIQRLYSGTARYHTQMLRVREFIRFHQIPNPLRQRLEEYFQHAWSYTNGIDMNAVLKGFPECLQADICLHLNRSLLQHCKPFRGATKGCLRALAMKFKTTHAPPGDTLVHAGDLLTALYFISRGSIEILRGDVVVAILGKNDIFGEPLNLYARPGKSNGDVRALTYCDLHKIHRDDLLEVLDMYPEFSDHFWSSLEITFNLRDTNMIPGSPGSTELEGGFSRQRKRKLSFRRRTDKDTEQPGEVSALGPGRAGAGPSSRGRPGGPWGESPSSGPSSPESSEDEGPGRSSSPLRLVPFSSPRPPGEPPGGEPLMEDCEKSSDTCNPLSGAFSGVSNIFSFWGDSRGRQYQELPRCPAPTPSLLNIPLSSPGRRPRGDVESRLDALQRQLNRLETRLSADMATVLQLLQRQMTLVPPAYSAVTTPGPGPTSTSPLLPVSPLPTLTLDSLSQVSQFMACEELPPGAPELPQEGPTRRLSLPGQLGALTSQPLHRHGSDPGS

The experiment concerns the target human ether-à-go-go-related gene (hERG) potassium channel (human, UniProt Q12809). In words: primary screen, population patch clamp on CHO cells stably expressing hERG; higher = less effect of the substance.
Turning to `Cc1nc(Nc2ccc3c(c2)OCCO3)c2c(C)c(C)sc2n1`, the “hERG current change (%, negative = inhibition) at 10uM” value stood at -18.5%. With `COC(=O)c1sc(N2C(=O)C(O)=C(C(=O)c3ccc(C)o3)C2c2ccco2)nc1C` (centres unmarked), the “hERG current change (%, negative = inhibition) at 10uM” value was found to be -4.73%. With `O=C(CSc1ccccc1Cl)NC1CCCc2ccccc21` (centres unmarked) the figure was -1.17%; with `CC(/C=N/NC(=O)c1ccncc1)=C\c1ccccc1`, 9.78%; with `C=CCN(c1ccc(C(=O)NCCCn2ccnc2)cc1)S(C)(=O)=O`, 12.3%. Next, `CC(Oc1ccc(Cl)cc1)c1ccnn1S(=O)(=O)c1ccccc1` (centres unmarked): 5.02%; `CC(NCC1(N2CCOCC2)CCCCC1)C(=O)N1CCc2ccccc21.O=C(O)C(=O)O` (centres unmarked): -5.73%; `Cc1cc(C)n(CC(O)COc2ccc(F)cc2)n1` (centres unmarked): 9.76%. With `COc1ccc(S(=O)(=O)N2CCC(C(=O)NCCC(=O)NCc3cccc(OC)c3)CC2)cc1` the figure was -4.05%. On to `Cc1cc(C)c2cc(C#N)c(NCCOC(=O)c3ccccc3C)nc2c1`, for which the “hERG current change (%, negative = inhibition) at 10uM” value is recorded as -54.8%. With `COc1ccc(N2CCc3c(C)nc4c(OC)cccc4c32)cc1`, the “hERG current change (%, negative = inhibition) at 10uM” value was -73.5%. `Cc1cc(C)n2nc(-c3sccc3-n3c(C)ccc3C)cc2n1`: the “hERG current change (%, negative = inhibition) at 10uM” value was 17.3%. As for `COc1ccc(/C=C/C(=O)OCC(=O)Nc2c(C)cccc2C)cc1`, the “hERG current change (%, negative = inhibition) at 10uM” value was 12.5%. Next, `Cc1ccc2nc(C)c3c(c2c1)N(c1ccc(F)cc1)CC3`: -92.2%. For the compound `COC(C[C@H]1O[C@@H]1C(=O)COCc1ccccc1)OC`, the “hERG current change (%, negative = inhibition) at 10uM” value is reported as 4.27%. Next, `CCc1cc(=O)oc2cc(OCC(=O)NCCCN3CCOCC3)c(Cl)cc12`: 4.59%; `CCN1/C(=C/c2ccc3ccccc3[n+]2CCCS(=O)(=O)[O-])C=Cc2cc(C)ccc21`: 24.2%; `O=C(c1ccc(N2CCCS2(=O)=O)cc1)N1CCN(c2ccc(F)cc2)CC1`: -28.9%. Next, `COc1cccc(-c2noc(Cn3nc(C)c([N+](=O)[O-])c3C)n2)c1`: -6.89%. For the compound `Cc1cc2[nH]c3c(c[n+](C)c4ccccc34)c2cc1C.[I-]`, the “hERG current change (%, negative = inhibition) at 10uM” value is -77.8%.

These data come from PMC4336329 (PLoS ONE, 2015).
